# Results taken from PubChem BioAssay (NCI).
# Several values for one entry are separate records, joined by “and”; a condition that tells them apart may be missing. Equal entries are not always repeated. Compounds without any hit were thinned out: in the full panel of roughly 79,000, 15% have a hit. Values without a mark were called inactive. Activity calls are given as the source filed them. No stated cut-off is given here; in the data, active means growth inhibition above about 70%; inactive means the rest.
# Assay: NCI Yeast Anticancer Drug Screen. Data for the bub3 strain (AID 167)
# Conditions: S. cerevisiae bub3 mutant strain, at 5.0 µM (retest, dose inferred, filed as 0.5), active compounds read high
# Protocol: Growth inhibition of yeast strains with defined genetic alterations is measured as a screen for potential anti-cancer activity. Selected strains with alterations in DNA damage repair or cell cycle control were exposed to compounds and growth inhibition was measured relative to vehicle treated controls. The strain used in this assay is bub3
row,SMILES,growth inhibition [%]
1,CC(O)C(=O)NC1CCCCC1 (stereo not given),2

# Same assay, conditions: S. cerevisiae bub3 mutant strain, at 50.0 µM (retest, dose inferred, filed as 5.0), active compounds read high
row,SMILES,growth inhibition [%]
1,CC(O)C(=O)NC1CCCCC1 (stereo not given),-4

# Same assay, conditions: S. cerevisiae bub3 mutant strain, active compounds read high; at 50.0 µM unless noted
row,SMILES,growth inhibition
1,CCCCCCC(=O)OCC(=O)c1ccc(Br)cc1,22.2%
2,CC(C)c1ccc(/C(C(=O)O)=C(\O)C(=O)O)cc1,-31.6%
3,CCCCCN=C(N)C(N)=NCCCCC,5.5%
4,COc1ccc(C(=O)/C=C/N)c(OC)c1,9.35%
5,CC(C)C(=O)Nc1ccc(S(=O)(=O)Nc2ccc(N)cc2O)cc1,20.1%
6,Cc1ccc2oc3c(ccc(=O)n3C)c(=O)c2c1,-35.5%
7,C1=NC(c2ccccc2)=CN(C2CCCCCCCCCCC2)C1(c1ccccc1)C1CCCCCCCCCCC1 (stereo not given),12.3%
8,CSc1nc(N)c2cnn(Cc3ccccc3)c2n1,31.4%
9,CC(NCCN1CCOCC1)c1ccc2ccccc2c1 (stereo not given),32.8%
10,O=C(O)CCC(=O)CCC(=O)O,-14.6%
11,O=c1nc(NCc2ccco2)ccn1C1OC(CO)C(O)C1O (stereo not given),-0.2%
12,O=C1CSC(c2c[nH]c3ccccc23)N1c1ccc(Cl)cc1 (stereo not given),-28.9%
13,C#CC(O)C1OC(C)(C)OC1C1COC(C)(C)O1 (stereo not given),-3.6%
14,CCCSCCC(NC(=O)c1ccccc1)C(=O)O (stereo not given),-15.2%
15,O=S(=O)(CCCl)c1ccc(Br)cc1,39.4%
16,O=C(CCS(=O)(=O)CCC(=O)c1ccc2ccccc2c1)c1ccc2ccccc2c1,0.25%
17,CC(=O)OC[C@H](O)[C@@]1(O)CC[C@H]2[C@@H]3CCC4=CC(=O)C=C[C@]4(C)[C@H]3[C@@H](O)C[C@@]21C,41.6%
18,CC1(C)SCc2nc3ccccc3n21,19.1%
19,O=C(NCc1ccco1)Nc1ccccc1C(F)(F)F,20.4%

row,SMILES,growth inhibition
1,CC(=O)OCC(OC(C)=O)C(OC(C)=O)C(OC(C)=O)C(OC(C)=O)C(=O)NC1CCc2ccccc2C1 (stereo not given),0.25%
2,O=C(Nc1ccc2ccccc2c1)c1ccccc1Cl,17.1%
3,O=C1/C(=C\c2ccccc2)Sc2cc[nH]c21,-1.85%
4,CN(/C(=N/C(=S)NCc1ccccc1)SCc1ccccc1)c1ccccc1,38.1%
5,CC(C)c1ccccc1O,0.45%
6,O=C1Oc2ccccc2C(=O)/C1=C/N1C(=O)N/C(=C\c2cccc(O)c2)C1=O,15.7%
7,C[C@]12CCC(=O)C=C1CC[C@@H]1[C@@H]2C(=O)C[C@]2(C)/C(=C\C(=O)O)CC[C@@H]12,-4.5%
8,O=C(CS(=O)(=O)c1ccccc1)c1ccccc1,0.55% and 29.9%
9,N#Cc1c(N2CCCC2)nsc1Nc1ccc(F)cc1,4.4%
10,CN(C)C(=NN=C(N(C)C)N(C)C)N(C)C,-5.85%
11,O=Nc1c(S(=O)(=O)O)cc2cc(S(=O)(=O)O)ccc2c1O,23.1%
12,CC1(C)OC1CS(=O)c1ccccc1 (stereo not given),5.5%
13,C=C1C(=O)OC2C3[C@@]4(C)O[C@H]4[C@H]4O[C@@]34[C@](C)(O)CC(OC(C)=O)[C@@H]12 (stereo not given in full),-24.4%
14,CCOC(=O)COc1cc2c(cc1C(CC)c1ccc(OC)cc1)OCO2 (stereo not given),16.4%
15,CCCCCCc1cc2cc(-c3csc(CC#N)n3)c(=O)oc2cc1O,-32.8%
16,CN(Cc1ccccc1Cl)C(=S)NC1CCCCC1,81.3% (active)
17,O=C(c1ccc([N+](=O)[O-])cc1)N(Cc1ccccc1)Cc1ccccc1 (tested in a mixture with another compound),26.8%
18,Clc1ncc(Cl)c(Cl)n1,-50.8%
19,COC(=O)[C@]1(C)CCCC2(C)C1CC[C@H]1C=C(C)[C@H]3CCC12C3 (stereo not given in full),-1.25%
